Drawing on article PMC8384837, “Expanding the binding specificity for RNA recognition by a PUF domain”, this text covers binding signal for nine sequences.

Holding throughout (experiment): yeast three-hybrid, YBZ-1, SC-Leu-His + 0.5 mM 3-AT, 4 days
Conditions in all cases: tags: N-Gal4 AD-HA kept; label: inside an RPR1-promoter hybrid RNA with tandem MS2 sites; ssRNA

One test concerns the target PUM1 PUF domain R5-RRN (Homo sapiens, UniProt Q14671 828-1176, C1007R;Q1011N). In outline: (§1)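 Pumilio-1 PUF domain libraries, randomized at the three base-contacting residues of each repeat, were co-expressed with matching RNA elements from a centromeric plasmid in strain YBZ-1, which carries a LexA–MS2 coat fusion and a HIS3 reporter. Transformants grew for four days on SC-Leu (input) or on SC-Leu-His + 0.5 mM 3-AT (selection), and the repeat regions were PCR-amplified and Illumina-sequenced. The interaction score is the log change in variant frequency from input to selection. That logarithm is base 2, with a pseudocount of 1 where a variant was absent.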

The next test addresses PUM1 PUF domain R8-PFK (Homo sapiens, UniProt Q14671 828-1176, N1122P;Y1123F;Q1126K). In outline: as §1
For a further test, the target named is PUM1 PUF domain R3-GRF (Homo sapiens, UniProt Q14671 828-1176, C935G;Q939F). The method, boiled down: as §1
The target of another test is PUM1 PUF domain R3-GPS (Homo sapiens, UniProt Q14671 828-1176, C935G;R936P;Q939S). In outline: as §1
The next test addresses PUM1 PUF domain R3-NPR (Homo sapiens, UniProt Q14671 828-1176, C935N;R936P;Q939R). In outline: as §1
In a further test the target is PUM1 PUF domain R1-RKM (Homo sapiens, UniProt Q14671 828-1176, S863R;R864K;Q867M). The method, boiled down: as §1
The target in another test is PUM1 PUF domain R3-TCE (Homo sapiens, UniProt Q14671 828-1176, C935T;R936C;Q939E). The method, boiled down: as §1
For the next test, the target named is PUM1 PUF domain R3-GFG (Homo sapiens, UniProt Q14671 828-1176, C935G;R936F;Q939G). The method, boiled down:
as §1

Another test has as its target PUM1 PUF domain R5-ARR (Homo sapiens, UniProt Q14671 828-1176, C1007A;Q1011R). In outline: as §1
The target of a further test is PUM1 PUF domain R4-SMT (Homo sapiens, UniProt Q14671 828-1176, N971S;H972M;Q975T). The method, boiled down:
as §1

Sequence of PUM1 PUF domain R5-RRN (Q14671 828-1176 C1007R/Q1011N): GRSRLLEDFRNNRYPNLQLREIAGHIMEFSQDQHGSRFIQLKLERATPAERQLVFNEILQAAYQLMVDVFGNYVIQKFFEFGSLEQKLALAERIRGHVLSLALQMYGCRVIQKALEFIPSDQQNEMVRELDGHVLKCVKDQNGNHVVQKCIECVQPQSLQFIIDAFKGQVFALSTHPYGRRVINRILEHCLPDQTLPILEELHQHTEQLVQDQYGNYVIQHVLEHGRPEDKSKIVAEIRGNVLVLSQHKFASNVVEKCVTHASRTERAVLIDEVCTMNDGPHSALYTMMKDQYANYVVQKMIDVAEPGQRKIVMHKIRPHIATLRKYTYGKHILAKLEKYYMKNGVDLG
Sequence of PUM1 PUF domain R3-GPS (Q14671 828-1176 C935G/R936P/Q939S): as the sequence (Q14671 828-1176 C1007R/Q1011N) above, with C108G, R109P, Q112S, R180C, N184Q counted along it
Sequence of PUM1 PUF domain R4-SMT (Q14671 828-1176 N971S/H972M/Q975T): as the sequence (Q14671 828-1176 C1007R/Q1011N) above, with N144S, H145M, Q148T, R180C, N184Q counted along it
Sequence of PUM1 PUF domain R3-GRF (Q14671 828-1176 C935G/Q939F): as the sequence (Q14671 828-1176 C1007R/Q1011N) above, with C108G, Q112F, R180C, N184Q counted along it
Sequence of PUM1 PUF domain R3-GFG (Q14671 828-1176 C935G/R936F/Q939G): as the sequence (Q14671 828-1176 C1007R/Q1011N) above, with C108G, R109F, Q112G, R180C, N184Q counted along it
Sequence of PUM1 PUF domain R5-ARR (Q14671 828-1176 C1007A/Q1011R): as the sequence (Q14671 828-1176 C1007R/Q1011N) above, with R180A, N184R counted along it
Sequence of PUM1 PUF domain R8-PFK (Q14671 828-1176 N1122P/Y1123F/Q1126K): as the sequence (Q14671 828-1176 C1007R/Q1011N) above, with R180C, N184Q, N295P, Y296F, Q299K counted along it
Sequence of PUM1 PUF domain R3-TCE (Q14671 828-1176 C935T/R936C/Q939E): as the sequence (Q14671 828-1176 C1007R/Q1011N) above, with C108T, R109C, Q112E, R180C, N184Q counted along it
Sequence of PUM1 PUF domain R1-RKM (Q14671 828-1176 S863R/R864K/Q867M): as the sequence (Q14671 828-1176 C1007R/Q1011N) above, with S36R, R37K, Q40M, R180C, N184Q counted along it
Sequence of PUM1 PUF domain R3-NPR (Q14671 828-1176 C935N/R936P/Q939R): as the sequence (Q14671 828-1176 C1007R/Q1011N) above, with C108N, R109P, Q112R, R180C, N184Q counted along it

Regarding “GGCUAGAACUAGUGGAUCCCCCGGCGCCCGGCGGCUCGAGCCCGGGUAAGUGUGAAUAGUCUGCAUGCCGCCGGGCGCCAUGCCUGCAGGUCGACUCUAGAAAACAUG”, in the test with PUM1 PUF domain R5-RRN, the binding signal is 1.8 log2 enrichment (interaction score).

“GGCUAGAACUAGUGGAUCCCCCGGCGCCCGGCGGCUCGAGCCCGGGUAAGCGUAAAUAGUCUGCAUGCCGCCGGGCGCCAUGCCUGCAGGUCGACUCUAGAAAACAUG”: the binding signal with PUM1 PUF domain R8-PFK was 4.13 log2 enrichment (interaction score).

On to “GGCUAGAACUAGUGGAUCCCCCGGCGCCCGGCGGCUCGAGCCCGGGUAAGUGUAAUUAGUCUGCAUGCCGCCGGGCGCCAUGCCUGCAGGUCGACUCUAGAAAACAUG”, for which the figures for the binding signal in the test with PUM1 PUF domain R3-GRF, with PUM1 PUF domain R3-GPS and in the test with PUM1 PUF domain R3-NPR were 0.84 log2 enrichment (interaction score), 1.97 log2 enrichment (interaction score) and 2.25 log2 enrichment (interaction score), respectively.

For the sequence “GGCUAGAACUAGUGGAUCCCCCGGCGCCCGGCGGCUCGAGCCCGGGUAAGUGUAAAUUGUCUGCAUGCCGCCGGGCGCCAUGCCUGCAGGUCGACUCUAGAAAACAUG”, the binding signal in the test with PUM1 PUF domain R1-RKM is 3.28 log2 enrichment (interaction score).

As for “GGCUAGAACUAGUGGAUCCCCCGGCGCCCGGCGGCUCGAGCCCGGGUAAGUGUAAGUAGUCUGCAUGCCGCCGGGCGCCAUGCCUGCAGGUCGACUCUAGAAAACAUG”, the binding signal was 5.59 log2 enrichment (interaction score) in the test with PUM1 PUF domain R3-TCE and 1.23 log2 enrichment (interaction score) with PUM1 PUF domain R3-GFG.

As to “GGCUAGAACUAGUGGAUCCCCCGGCGCCCGGCGGCUCGAGCCCGGGUAAGUGUUAAUAGUCUGCAUGCCGCCGGGCGCCAUGCCUGCAGGUCGACUCUAGAAAACAUG”, the binding signal with PUM1 PUF domain R5-RRN was 3.66 log2 enrichment (interaction score).

As for “GGCUAGAACUAGUGGAUCCCCCGGCGCCCGGCGGCUCGAGCCCGGGUAAGUGUCAAUAGUCUGCAUGCCGCCGGGCGCCAUGCCUGCAGGUCGACUCUAGAAAACAUG”, the binding signal is 4.4 log2 enrichment (interaction score) with PUM1 PUF domain R5-RRN and 4.7 log2 enrichment (interaction score) with PUM1 PUF domain R5-ARR.

With “GGCUAGAACUAGUGGAUCCCCCGGCGCCCGGCGGCUCGAGCCCGGGUAAGUGUAUAUAGUCUGCAUGCCGCCGGGCGCCAUGCCUGCAGGUCGACUCUAGAAAACAUG”, in the test with PUM1 PUF domain R4-SMT, the binding signal was 5.3 log2 enrichment (interaction score).

With “GGCUAGAACUAGUGGAUCCCCCGGCGCCCGGCGGCUCGAGCCCGGGUAAGUGUAAAUAGUCUGCAUGCCGCCGGGCGCCAUGCCUGCAGGUCGACUCUAGAAAACAUG”, the binding signal with PUM1 PUF domain R5-RRN was 2.02 log2 enrichment (interaction score); with PUM1 PUF domain R3-GRF, 4.89 log2 enrichment (interaction score); with PUM1 PUF domain R5-ARR, 4.33 log2 enrichment (interaction score); with PUM1 PUF domain R3-GFG, 3.47 log2 enrichment (interaction score); in the test with PUM1 PUF domain R3-GPS, 2.12 log2 enrichment (interaction score); with PUM1 PUF domain R4-SMT, 1.34 log2 enrichment (interaction score). The binding signal with PUM1 PUF domain R8-PFK was 5.15 log2 enrichment (interaction score).
